Laboratory results: PubChem BioAssay AID620 (Sanford-Burnham Center for Chemical Genomics, 2007)
Out of some 87,000 compounds screened, about 360 (0.41%) were called active. This excerpt belongs to a sample that is enriched for actives. Unmarked numbers belong to inactive results. Cut-off read from the data, not from the text of the source: active = cytotoxicity above about 50%; inactive = the rest.

Experiment: cytotoxicity in HT1080 fibrosarcoma cells, cell-based, fluorescence readout (AID 620);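 note: cells exposed to compound overnight then 4 h with Alamar Blue; 0% = vehicle DMSO and 100% = killing control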
Conditions: HT1080 viability, at 10 µM, stronger effect = higher value

Compound | cytotoxicity
COc1ccc(NC(=O)c2cc(OC)c(OC)c(OC)c2)cn1 | 3.1%
O=C(CCl)N(c1ccc(Cl)cc1)c1c[nH]c2ccccc12 | 100% (active)
COc1ccc(OC)c(C2CC(=O)c3c([nH]c(C(=O)OCC4CCCO4)c3C)C2)c1 (stereo not given) | -5.3%
O=C(O)CCC(=O)c1c[nH]c2ccccc12 | -4.6%
Cc1ccc(S(=O)(=O)N2CCN(C(=O)CN3CCOCC3)C2c2ccccc2)cc1 (stereo not given) | 1.5%
N=c1n(CCN2CCOCC2)c2ccccc2n1CC(=O)c1ccc(Cl)c(Cl)c1 | 80.5% (active)
COc1ccc(-n2nnnc2-c2ccccc2)cc1 | 58.8% (active)
Cc1noc(C)c1COc1ccc(C(=O)OCC(=O)N2CC(=O)Nc3ccccc32)cc1 | -12.1%
O=C(N1CCN(CCO)CC1)N1c2ccccc2C=Cc2ccccc21 | 3.2%
COc1ccc(-n2nnc3c(=O)n(C/C=C/c4ccccc4)cnc32)cc1 | -3.8%
Cc1nn(C)cc1C1C2=C(CC(C)(C)CC2=O)OC2=C1C(=O)CC(C)(C)C2 | 14.2%
Oc1ccc(-c2nc(-c3ccc(O)c(O)c3)cs2)cc1 | 61.2% (active)
N#CC1=C(N)Oc2c(ccc3ccccc23)C1c1cccs1 (stereo not given) | 65.3% (active)
NS(=O)(=O)c1ccc(CCNc2nc(CN3CCCCC3)nc3sc4c(c23)CCC4)cc1 | 28.3%
CN=C1SC(CC(=O)Nc2sc3c(c2C#N)CCCC3)C(=O)N1C (stereo not given) | 1.2%
CC1(C)OC(=O)N(c2ccccc2)C12C=Cc1cc(Br)ccc1O2 (stereo not given) | -10.5%
CCCCN(C(=O)CNC(=O)c1ccco1)C(C(=O)NC1CCCCC1)c1ccc(OC)cc1OC (stereo not given) | -14.5%
CCc1ccc(NC(=O)CCn2ccnc2C)cc1 | -7%
O=C(CN1CCCC1)N1c2ccccc2Sc2ccc(C(F)(F)F)cc21 | -7.9%
O=C(Nc1nc(-c2cc(Cl)sc2Cl)cs1)c1cccs1 | -0.1%
COc1ccc2nc(-c3ccccc3)[nH]c2c1 | 28.2%
Nc1c(C(=O)NCc2ccc(F)cc2)c2nc3ccccc3nc2n1CCCN1CCOCC1 | 0.2%
CC(C)(C)c1nc(CN2CCOCC2)ccc1O | -2.2%
Cn1c(N)c(C(=O)COC(=O)c2cc(C(F)(F)F)nc3ccccc23)c(=O)n(Cc2ccccc2)c1=O | 5.9%
CC1=CC(C)(C)N(S(=O)(=O)c2ccc(C)cc2)c2cc(C)ccc21 | 63.7% (active)

Compound | cytotoxicity
COc1ccc(NC(=O)CSc2nnc(-c3ccccc3C)n2C)cc1 | 3%
Cc1c(NC(=O)CSc2nc3ccccc3n2C)c(=O)n(-c2ccccc2)n1C | 2.7%
CCNc1ccc(S(=O)(=O)C(F)(F)F)cc1NC(=O)C12CCC(CC1)C2 | 0.9%
Cc1ccccc1S(=O)(=O)Cc1ccc(C(=O)N2CC(C)CC(C)C2)o1 (stereo not given) | -14.1%
CC1=CC(C)(C)N(C(=O)c2ccccc2)c2ccc(C)cc21 | -8.8%
Cc1ccc(C2C(C#N)=C(N)Oc3n[nH]c(C)c32)cc1 (stereo not given) | 1.3%
Cc1cc(F)c(F)c(C(=O)N2CCN(C)CC2)c1Cl | 6.8%
O=C(c1ccc(Cl)c(S(=O)(=O)NCc2ccco2)c1)N1CCN(c2ccccc2F)CC1 | 5.8%
CCOC(=O)c1sc(Nc2ccccc2)nc1C | 15%
Cc1cc(C)c2c(N)c(C(=O)NCc3ccco3)sc2n1 | 10.7%
COc1ccc(-n2nnnc2-c2cccc(OC)c2)cc1 | 48.1%
CO/N=C/NC(=O)Cc1cn(-c2ncc(C(F)(F)F)cc2Cl)c2ccccc12 | 7.8%
COc1cccc(NC(=O)CC2C(=O)NC3CCCCC3N2C(=O)c2ccc(F)cc2)c1 (stereo not given) | -16.2%
Cc1c(C(=O)OC2CCCC2)[nH]c2c1C(=O)CC(c1ccco1)C2 (stereo not given) | 64.9% (active)
CCOc1ccc2nc(SCC)[nH]c2c1 | 15.4%
CC(=O)O[C@@]12CO[C@@H]1C[C@H](O)[C@@]1(C)C(=O)[C@H](O)C3=C(C)[C@@H](OC(=O)[C@H](O)[C@@H](NC(=O)OC(C)(C)C)c4ccccc4)C[C@](O)([C@@H](OC(=O)c4ccccc4)[C@H]21)C3(C)C | 53.7% (active)
CC(C)CNS(=O)(=O)c1ccc(CCC(=O)N2CCOCC2)cc1 | 2.1%
Cc1ccc(C2NC(=O)c3ccccc3N2)s1 (stereo not given) | 57.7% (active)
CCOc1cc(/C=N/n2cnnc2)cc(Br)c1O | 0.3%
CCOc1ccccc1C1CC(=O)Nc2cc3c(cc21)OCCO3 (stereo not given) | 68.1% (active)
O=C(c1cc(-c2ccccc2)nc2ccccc12)N1CCN(c2ccccn2)CC1 | -0.4%
COc1ccc2c(c1)C(C1=C(O)CC(C)(C)CC1=O)C1=C(CC(C)(C)CC1=O)O2 (stereo not given) | 10.3%
CCOc1cc(S(=O)(=O)N2CC=C(c3ccc(F)cc3)CC2)c(OCC)cc1-n1cnnn1 | 52.5% (active)
Cc1cnc(C(=O)Nc2ccc(F)cc2)cn1 | -11.7%
Cc1cc(N2CCCC2)nc(-c2ccccc2O)n1 | 1.6%

Compound | cytotoxicity
Cc1noc(C)c1CSc1nc2ccccc2c(=O)n1-c1ccc(Cl)cc1 | -2.7%
O=C(C(NS(=O)(=O)c1cccs1)c1ccccc1)N1CCN(c2ccccc2F)CC1 (stereo not given) | 1.9%
CC1=CC(C)(C)N(S(=O)(=O)c2ccc(C)cc2)c2ccccc21 | 64.3% (active)
COc1cc(CNc2ccccc2SC)cc(OC)c1OC | -30.4%
CC1(C(=O)NC2CCCC2)CCC(=O)N1Cc1ccc2c(c1)OCO2 (stereo not given) | 20.7%
CCOC(=O)C1=C(N)n2c(s/c(=C\c3cccs3)c2=O)=C(C(=O)OCC)C1c1cccs1 (stereo not given) | 56.3% (active)
CCOC(=O)c1c(C)oc2c(F)c(F)c(F)c(F)c2c1=O | 96.5% (active)
Cc1ccc(SCC(=O)NCCCN2CCOCC2)cc1 | 4.3%
O=S(=O)(c1ccc(S(=O)(=O)N2CCCC2)cc1)N1CCCCCC1 | 1.4%
Cc1cccc(C)c1-n1c(C)cc(/C=C2\NC(=O)NC2=O)c1C | 15.3%
Cc1cc(=O)oc2cc(OCC3CC(c4ccccc4Cl)=NO3)ccc12 (stereo not given) | 63.5% (active)
COc1cccc(C(=O)NCC(=O)N2CCC(C)CC2)c1 | 7.2%
CCOc1ccc(Br)cc1S(=O)(=O)Nc1ccccc1N1CCOCC1 | 4.5%
CCC(C)OC(=O)c1[nH]c2c(c1C)C(=O)CC(c1ccc(N(C)C)cc1)C2 (stereo not given) | -1.9%
Cc1cc(=O)oc2cc(OCC3CC(c4ccc(Cl)cc4)=NO3)ccc12 (stereo not given) | -6.9%
N#CC1=C(N)Oc2cc(O)ccc2C1c1ccccc1 (stereo not given) | -0.8%
COc1ccc(NC(=O)/C(Cl)=C(/Cl)S(=O)Cc2ccc(C)cc2)cn1 (stereo not given) | 92.3% (active)
N#CC1=C(N)Oc2cc3ccccc3cc2C1c1cccnc1 (stereo not given) | 47.6%
Cc1csc(NC(=O)CN2C(=O)C3CC=CCC3C2=O)n1 (stereo not given) | -13.5%
CCCC(=O)Nc1ccc(NC(=O)CCc2ccccc2)cn1 | 8.6%
COc1ccccc1NC1=NC(C)(C)N=C(N)N1 | -26.5%
Cn1nc(-c2ccccc2)c(-c2nc(-c3cccc(C(F)(F)F)c3)no2)c1Cl | 6.9%
COC(=O)Nc1nc2ccc(C(=O)c3ccccc3)cc2[nH]1 | 61.1% (active)
COc1ccccc1-c1nnc2n1N=C(c1ccc(O)c(O)c1)CS2 | 48%
CC(C(=O)OCc1nnc(-c2ccccc2)o1)N1C(=O)c2ccccc2C1=O (stereo not given) | 4.5%

Compound | cytotoxicity
CCCCNC(=O)c1cc2c(=O)n3cccc(C)c3nc2n(Cc2ccccc2)c1=N | 19.2%
OC(CCN1CCCC1)(c1ccccc1)C1CCCCC1 (stereo not given) | -2.5%
COc1ccc(C(=O)Oc2ccc(/C=N/O)cc2)cc1 | 2.6%
CCCOc1ccc2ccccc2c1/C=N/n1c(C)nnc1-n1nc(C)cc1C | 61.6% (active)
Cc1ccc2[nH]c(-c3ccccc3)cc(=O)c2c1 | 71.1% (active)
CCn1ncc(C2=NOC(C(=O)NCc3ccc(Cl)cc3)C2)c1C (stereo not given) | 71.2% (active)
COCCNC(=O)CN(Cc1ccc2c(c1)OCO2)C(=O)CCC(=O)Nc1nccs1 | -8.1%
CC1CC(C)CN(C(=O)c2ccccc2Nc2ccc(SC(F)F)cc2)C1 (stereo not given) | -5.3%
COc1ccc(OC)c(NS(=O)(=O)c2ccc3c(c2)n(C)c(=O)n3C)c1 | -7.2%
O=c1nc(N2CCOCC2)ccn1Cc1ccc(Br)cc1 | -6.8%
CC(C)N(c1ccccc1)c1ccc(NC(=O)C2CCCO2)cc1 (stereo not given) | -3.8%
O=C(O)CSc1cccc2cccc(C(=O)O)c12 | 3.5%
c1ccc(CNCCN2CCNCC2)nc1 | 6.5%
COc1ccc(C(=O)/C=C(\N)C(F)(F)F)c(O)c1 | -3.6%
COc1ccc(-c2nnc(Nc3nc4c(OC)cccc4s3)o2)c(OC)c1 | 8.4%
CC(=O)n1nc(-c2ccccc2)nc1NCc1ccc(F)cc1 | -1.3%
CN(C)c1ccc(C(=O)c2ccc(O)cc2O)cc1 | 3.6%
COc1ccc(N(CC(=O)Nc2cc(C)ccc2OC)S(=O)(=O)c2c(C)noc2C)cc1 | -2.6%
CCOC(=O)c1c(C)oc2cc3c(C(=O)OCC)c(C)oc3cc12 | -0.1%
COC(=O)[C@@]1(Cc2ccc(F)cc2)[C@H]2c3cc(C(=O)N4CCCC4)n(CCc4ccc(O)c(O)c4)c3C[C@H]2CN1C(=O)c1ccccc1 | -15.9%
NC(=O)C1CCN(C(=S)c2cccs2)CC1 | 8.7%
COc1cc(C(=O)Nc2nc3ccccc3[nH]2)cc(OC)c1OC | -3.2%
CCOC(=O)CNc1c(-c2ccc(O)cc2)nc2ccc(Cl)cn12 | 36.6%
Cc1cc(C(=O)NCCN2CCN(c3cccc(Cl)c3)CC2)n(-c2ccccc2)n1 | 55.9% (active)
COC(=O)C(NC(=O)c1ccco1)(Nc1nc(C2CC2)cs1)C(F)(F)F (stereo not given) | 1.9%
